Measured values reported in PubChem BioAssay (NCATS).
Records with an inconclusive call do not appear. Active and inactive are the calls of the source. Unless noted, calls come from the whole dose curve; as a rule, active = well fitted curve in the direction sought with a large enough effect; inconclusive = small, poorly fitted or top-dose-only effect, or another doubt; inactive = no such curve, though single readings can be large; an effect the other way counts as inactive or inconclusive.

Columns and labels:
[1] = Primary qHTS for small molecule stabilizers of the endoplasmic reticulum resident proteome: Secreted ER Calcium Modulated Protein (SERCaMP) assay (AID 1508630)
Procedure, shortened: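 GLuc-SERCaMP-expressing SH-SY5Y cells, pretreated 16 h with compound, are challenged with thapsigargin to empty ER calcium stores; after 4 h, coelenterazine is added directly to the medium and luminescence is imaged.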

[2] = A High-Content qHTS Against Drug Library for the Identification of Small Molecules that Inhibit DYT1 Early Onset Primary Dystonia-Associated Cell Pathology (AID 1645839; calls by dose curve)
Procedure, shortened: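 In this high-content image screen, delE TorsinA mislocalization in inducible Flp-In 293 cells is scored as %pathology, with cell count serving as the counterscreen. Compound exposure lasts 48 h under tetracycline induction in reduced-serum medium.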

[3] = biological target: Cytochrome P450 2C9 (Homo sapiens) (UniProt P11712); assay: Cytochrome P450 family 2 subfamily C member 9 (CYP2C9) small molecule antagonists: luciferase biochemical (cell-free) qHTS assay (AID 1645842; active = well fitted curve in the direction sought with a large enough effect in the repeat runs; an effect the other way counts as inactive or inconclusive; note: nearly all actives have a fitted effect of over 55% in size; note: potency is the fitted concentration of half-maximal effect)
Procedure, shortened: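 Luminescence, after 20 min with luciferin detection reagent, reflected CYP2C9 turnover during a 1 h NADPH-driven reaction at 37C. Enzyme-substrate mix contained 0.4% bovine serum albumin and was preincubated with compound 10 min at room temperature.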

[4] = Primary qHTS for inhibitors of nuclear receptor binding SET domain protein 2 (NSD2) in an isogenic RCH-ACV NSD2 p.E1099K mutant (9B) (AID 1645876); note: nearly all actives have a fitted effect of over 70% in size; note: potency is the fitted concentration of half-maximal effect
[5] = Primary qHTS for inhibitors of nuclear receptor binding SET domain protein 2 (NSD2) in an RCH-ACV wild type WT cells (2C) (AID 1645877); note: nearly all actives have a fitted effect of over 70% in size; note: potency is the fitted concentration of half-maximal effect
[6] = Cytotoxicity counterscreen for inhibitors of SARS-CoV-2 cell entry (AID 1645845; calls by dose curve; note: nearly all actives have a fitted effect of over 50% in size)
Procedure, shortened: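 48 h compound treatment (after 1 h preincubation), HEK293-ACE2 cells, 37 C/5% CO2; ATP luminescence endpoint; normalized to cell wells and media blanks.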

[7] = Primary qHTS to identify inhibitors of SARS-CoV-2 cell entry (AID 1645846; calls by dose curve; note: nearly all actives have a fitted effect of over 45% in size); settings: activity change, negative = inhibition: at 57.1 µM (top of the series) unless noted
Procedure, shortened: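 Data are normalized to wells receiving SARS-CoV-2-S pseudoparticles and those given bald particles. Entry signal was luciferase luminescence in stable hACE2 Expi293F cells, 48 hr post-infection, after 1 hr compound pretreatment.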

[8] = biological target: Papain (Carica papaya) (UniProt P00784); assay: Primary qHTS assay for inhibitors of the protease papain (AID 1645873);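 note: papain turnover of Z-FR-AMC read as the AMC fluorescence gain over 10 min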
[9] = Confirmatory qHTS to identify inhibitors of SARS-CoV-2 cell entry (AID 1645844; calls by dose curve; note: nearly all actives have a fitted effect of over 45% in size)
Procedure, shortened: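 Luminescence from a luciferase reporter, read 48 hr after pseudotyped-particle addition, gives entry signal, normalised to spike-bearing PP wells and bald PP lacking fusion protein wells. Cells are Expi293F stably expressing human ACE2, compound-pretreated 1 hr.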

[10] = biological target: Cytochrome P450 2D6 (Homo sapiens) (UniProt P10635); assay: Cytochrome P450 family 2 subfamily D member 6 (CYP2D6) small molecule antagonists: luciferase biochemical (cell-free) qHTS assay (AID 1645840; active = well fitted curve in the direction sought with a large enough effect in the repeat runs; an effect the other way counts as inactive or inconclusive; note: nearly all actives have a fitted effect of over 55% in size; note: potency is the fitted concentration of half-maximal effect)
Procedure, shortened: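 P450-Glo luminescent screen: recombinant CYP2D6 enzyme–proluciferin substrate mix preincubated with compound 10 min at room temperature, then NADPH regeneration added for 1 h at room temperature. Detection reagent added for 20 min; luciferin light read as relative luminescence units.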

[11] = biological target: Cytochrome P450 3A4 (Homo sapiens) (UniProt P08684); assay: Cytochrome P450 family 3 subfamily A member 4 (CYP3A4) small molecule antagonists: luciferase qHTS assay (AID 1645841; active = well fitted curve in the direction sought with a large enough effect in the repeat runs; an effect the other way counts as inactive or inconclusive; note: nearly all actives have a fitted effect of over 45% in size)
Procedure, shortened: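 Luminescent CYP3A4 activity readout: compounds plus enzyme-substrate mix 10 min at room temperature, reaction started with NADPH regenerating system for 1 h, stopped with detection reagent, read after 20 min. Ketoconazole served as control.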

[12] = biological target: Rap guanine nucleotide exchange factor 3 (Homo sapiens) (UniProt O95398); assay: Confirmatory qHTS for agonist of cAMP-regulated guanine nucleotide exchange factor 3 (EPAC1) (AID 1645881);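 note: EPAC1 catalysed release of BODIPY-GDP from Rap1B seen as fluorescence loss; nearly all actives have a fitted effect of over 75% in size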
[13] = biological target: Rap guanine nucleotide exchange factor 4 (Homo sapiens) (UniProt Q8WZA2); assay: Confirmatory qHTS for agonist of cAMP-regulated guanine nucleotide exchange factor 4 (EPAC2) (AID 1645884);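 note: nucleotide exchange releases bodipy-GDP from Rap1 and this lowers its fluorescence; nearly all actives have a fitted effect of over 65% in size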
Sequence of Rap guanine nucleotide exchange factor 4 (Homo sapiens) (Q8WZA2 whole entry, looked up): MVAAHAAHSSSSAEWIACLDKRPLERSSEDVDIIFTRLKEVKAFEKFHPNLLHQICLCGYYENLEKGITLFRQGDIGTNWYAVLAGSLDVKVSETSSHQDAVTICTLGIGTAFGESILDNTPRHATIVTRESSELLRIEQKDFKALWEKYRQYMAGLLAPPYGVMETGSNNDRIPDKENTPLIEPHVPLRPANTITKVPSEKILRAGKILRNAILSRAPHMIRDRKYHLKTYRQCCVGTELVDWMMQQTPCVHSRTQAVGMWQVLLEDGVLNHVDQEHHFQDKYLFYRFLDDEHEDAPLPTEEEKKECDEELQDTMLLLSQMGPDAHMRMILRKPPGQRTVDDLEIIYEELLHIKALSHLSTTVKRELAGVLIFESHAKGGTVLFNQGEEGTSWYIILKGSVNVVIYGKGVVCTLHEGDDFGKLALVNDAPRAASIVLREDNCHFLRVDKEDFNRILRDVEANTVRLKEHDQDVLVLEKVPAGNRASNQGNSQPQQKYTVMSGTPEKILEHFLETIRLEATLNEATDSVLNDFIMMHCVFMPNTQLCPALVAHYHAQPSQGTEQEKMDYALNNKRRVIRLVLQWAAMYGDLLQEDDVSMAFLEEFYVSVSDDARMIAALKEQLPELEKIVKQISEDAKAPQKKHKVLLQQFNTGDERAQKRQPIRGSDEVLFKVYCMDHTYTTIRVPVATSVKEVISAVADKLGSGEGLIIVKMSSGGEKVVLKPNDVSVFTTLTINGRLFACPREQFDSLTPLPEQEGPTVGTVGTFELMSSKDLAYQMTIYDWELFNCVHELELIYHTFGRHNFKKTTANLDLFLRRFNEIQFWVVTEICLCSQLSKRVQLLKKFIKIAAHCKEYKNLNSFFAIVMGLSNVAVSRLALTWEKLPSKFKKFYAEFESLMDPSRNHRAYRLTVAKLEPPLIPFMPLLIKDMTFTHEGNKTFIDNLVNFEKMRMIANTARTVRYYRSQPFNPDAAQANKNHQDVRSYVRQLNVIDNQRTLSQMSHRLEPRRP

Sequence of Papain (Carica papaya) (P00784 whole entry, looked up): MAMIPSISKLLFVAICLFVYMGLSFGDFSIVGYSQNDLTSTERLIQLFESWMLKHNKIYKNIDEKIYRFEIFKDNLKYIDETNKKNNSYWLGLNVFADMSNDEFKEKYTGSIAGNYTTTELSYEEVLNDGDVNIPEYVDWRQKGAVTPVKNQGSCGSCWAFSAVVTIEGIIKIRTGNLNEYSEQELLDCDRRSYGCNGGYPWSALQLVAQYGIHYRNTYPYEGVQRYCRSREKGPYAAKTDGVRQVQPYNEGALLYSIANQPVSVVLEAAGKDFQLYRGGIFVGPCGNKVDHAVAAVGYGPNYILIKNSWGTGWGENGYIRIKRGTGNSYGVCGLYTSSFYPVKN
Sequence of Cytochrome P450 2C9 (Homo sapiens) (P11712 whole entry, looked up): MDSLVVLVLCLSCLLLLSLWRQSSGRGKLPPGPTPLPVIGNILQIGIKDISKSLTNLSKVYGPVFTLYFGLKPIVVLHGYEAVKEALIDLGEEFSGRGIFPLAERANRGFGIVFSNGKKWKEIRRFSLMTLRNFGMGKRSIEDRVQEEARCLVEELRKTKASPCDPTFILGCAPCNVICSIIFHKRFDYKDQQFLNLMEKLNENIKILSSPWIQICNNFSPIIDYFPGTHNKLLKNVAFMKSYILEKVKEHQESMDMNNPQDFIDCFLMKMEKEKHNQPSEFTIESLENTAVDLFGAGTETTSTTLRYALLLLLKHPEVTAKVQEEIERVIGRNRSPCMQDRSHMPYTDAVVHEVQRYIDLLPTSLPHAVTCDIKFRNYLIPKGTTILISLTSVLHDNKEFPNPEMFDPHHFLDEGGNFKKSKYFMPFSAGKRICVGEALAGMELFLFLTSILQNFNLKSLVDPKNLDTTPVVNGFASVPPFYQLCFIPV
Sequence of Cytochrome P450 3A4 (Homo sapiens) (P08684 whole entry, looked up): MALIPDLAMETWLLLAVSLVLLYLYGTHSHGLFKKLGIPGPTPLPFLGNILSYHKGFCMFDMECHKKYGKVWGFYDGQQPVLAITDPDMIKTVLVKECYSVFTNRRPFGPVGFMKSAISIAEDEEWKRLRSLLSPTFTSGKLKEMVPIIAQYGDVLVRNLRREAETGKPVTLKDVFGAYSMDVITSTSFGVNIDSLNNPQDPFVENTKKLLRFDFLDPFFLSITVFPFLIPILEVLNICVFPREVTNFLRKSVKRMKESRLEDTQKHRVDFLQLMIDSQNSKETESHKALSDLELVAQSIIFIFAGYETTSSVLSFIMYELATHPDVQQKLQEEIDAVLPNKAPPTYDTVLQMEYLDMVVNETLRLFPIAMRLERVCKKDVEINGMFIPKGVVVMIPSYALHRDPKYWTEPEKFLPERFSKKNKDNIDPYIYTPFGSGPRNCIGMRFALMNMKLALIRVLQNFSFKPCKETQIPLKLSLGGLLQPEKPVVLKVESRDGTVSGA
Sequence of Cytochrome P450 2D6 (Homo sapiens) (P10635 whole entry, looked up): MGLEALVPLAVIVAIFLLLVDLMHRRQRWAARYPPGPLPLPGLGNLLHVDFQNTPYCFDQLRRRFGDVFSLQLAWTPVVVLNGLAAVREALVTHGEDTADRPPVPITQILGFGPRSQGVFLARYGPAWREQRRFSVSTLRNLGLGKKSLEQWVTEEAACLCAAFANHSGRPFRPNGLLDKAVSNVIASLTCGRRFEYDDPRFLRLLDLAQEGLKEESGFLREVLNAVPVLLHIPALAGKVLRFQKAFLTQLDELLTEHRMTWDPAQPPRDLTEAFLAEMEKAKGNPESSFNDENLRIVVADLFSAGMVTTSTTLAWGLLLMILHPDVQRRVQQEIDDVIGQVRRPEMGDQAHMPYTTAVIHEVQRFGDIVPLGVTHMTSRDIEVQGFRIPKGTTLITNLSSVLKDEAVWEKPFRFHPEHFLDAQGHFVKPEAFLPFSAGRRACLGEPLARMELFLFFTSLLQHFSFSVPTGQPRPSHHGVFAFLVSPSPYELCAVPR
Sequence of Rap guanine nucleotide exchange factor 3 (Homo sapiens) (O95398 whole entry, looked up): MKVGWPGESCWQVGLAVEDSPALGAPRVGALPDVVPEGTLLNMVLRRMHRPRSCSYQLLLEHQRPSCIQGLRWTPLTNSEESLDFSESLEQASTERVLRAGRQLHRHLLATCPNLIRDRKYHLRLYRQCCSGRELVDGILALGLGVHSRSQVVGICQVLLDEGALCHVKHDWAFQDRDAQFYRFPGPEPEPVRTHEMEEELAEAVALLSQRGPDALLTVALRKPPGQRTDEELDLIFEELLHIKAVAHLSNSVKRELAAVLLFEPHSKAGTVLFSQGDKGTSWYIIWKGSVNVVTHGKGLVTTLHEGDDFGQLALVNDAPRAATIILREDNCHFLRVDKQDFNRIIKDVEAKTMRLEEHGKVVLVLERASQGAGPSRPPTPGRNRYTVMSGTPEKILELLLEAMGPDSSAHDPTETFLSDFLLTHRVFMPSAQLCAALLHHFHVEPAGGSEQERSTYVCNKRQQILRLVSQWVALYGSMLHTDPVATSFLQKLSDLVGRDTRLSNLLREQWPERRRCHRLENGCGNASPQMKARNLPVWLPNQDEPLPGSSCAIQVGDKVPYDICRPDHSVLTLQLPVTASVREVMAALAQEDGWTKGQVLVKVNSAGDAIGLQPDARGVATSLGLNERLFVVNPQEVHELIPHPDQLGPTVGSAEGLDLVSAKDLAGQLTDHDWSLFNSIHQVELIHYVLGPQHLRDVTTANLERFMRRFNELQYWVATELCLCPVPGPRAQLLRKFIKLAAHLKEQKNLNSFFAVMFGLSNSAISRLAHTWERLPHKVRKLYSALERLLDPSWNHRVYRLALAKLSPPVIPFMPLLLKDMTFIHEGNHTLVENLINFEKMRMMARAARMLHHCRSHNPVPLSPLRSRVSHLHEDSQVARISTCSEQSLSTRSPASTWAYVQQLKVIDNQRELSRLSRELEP

O=c1[nH]c2ccccc2n1C1CCNCC1
inactive: Potency [1] | outcome [2] | Potency [3] | Potency [4] | Potency [5]

O=C1OC(c2ccc(O)c(S(=O)(=O)O)c2)(c2ccc(O)c(S(=O)(=O)O)c2)c2c(Br)c(Br)c(Br)c(Br)c21
inactive: Potency [1] | outcome [2] | Potency [3] | Potency [6] | Potency [7] | Potency [4] | Potency [5]

CC(NC(C)(C)C)C(=O)c1cccc(Cl)c1 (stereo not drawn)
-12.4%: activity change, negative = inhibition [7]
inactive: Potency [1] | outcome [2] | Potency [3] | Potency [6] | Potency [7] | outcome [8] | Potency [4] | Potency [5]

O=C1c2ccccc2C(=O)c2ccccc21
inactive: Potency [1] | outcome [2] | Potency [3] | Potency [6] | Potency [7] | Potency [4] | Potency [5]

CC(C)c1cccc(C(C)C)c1O
-52.4%: activity change, negative = inhibition [7]
inactive: Potency [1] | outcome [2] | Potency [9] | Potency [6] | outcome [8] | Potency [4]

CC1(C)C(C=C(Cl)Cl)C1C(=O)OC(C#N)c1cccc(Oc2ccccc2)c1 (stereo not drawn)
inactive: Potency [1] | outcome [2] | Potency [4] | Potency [5]

CC(C)c1c(CN(C)C(C)Cc2ccccc2)n(C)n(-c2ccccc2)c1=O (stereo not drawn)
active: Potency [3] 7.76 µM
inactive: Potency [1] | Potency [10] | Potency [4] | Potency [5]

CCC(CC)(CNC(=O)CCCO)c1cccc(OC)c1
inactive: Potency [1] | outcome [2] | Potency [3] | Potency [6] | Potency [4] | Potency [5]
-32.3%: activity change, negative = inhibition [7]

C[C@]12CC[C@@H]3c4ccc(OC(=O)N(CCCl)CCCl)cc4CC[C@H]3[C@@H]1CC[C@@H]2O
inactive: Potency [1] | Potency [10] | Potency [11] | Potency [3] | Potency [6] | Potency [7] | outcome [12] | outcome [13]

COC1CC(=C(c2cccs2)c2cccs2)C[N+](C)(C)C1 (stereo not drawn)
inactive: Potency [1] | outcome [2] | Potency [3] | Potency [6]
-29.5%: activity change, negative = inhibition [7]
active: Potency [5] 15 µM

O=C(O)CCCc1ccc(N(CCCl)CCCl)cc1
inactive: Potency [1] | outcome [2] | Potency [3] | Potency [6] | Potency [4] | Potency [5]

COP(=S)(OC)Oc1ccc(S(=O)(=O)N(C)C)cc1
active: Potency [3] 0.617 µM
inactive: Potency [1] | outcome [2] | Potency [6] | Potency [7] | Potency [4]

CN(C)CCc1c[nH]c2cccc(OP(=O)(O)O)c12
inactive: Potency [1] | outcome [2] | Potency [3] | Potency [4] | Potency [5]

COP(=S)(OC)Oc1cc(Cl)c(Cl)cc1Cl
inactive: Potency [1] | outcome [2] | Potency [6] | Potency [7] | Potency [4] | Potency [5]
active: Potency [3] 6.92 µM

CNC(C)(C)Cc1ccccc1
inactive: Potency [1] | outcome [2] | Potency [3] | Potency [6] | Potency [7] | Potency [4] | Potency [5]

C=C(C)[C@H]1CN[C@H](C(=O)O)[C@H]1CC(=O)O
inactive: Potency [1] | outcome [2] | Potency [3] | Potency [6] | Potency [7] | outcome [8] | Potency [4] | Potency [5]

CCN(CCO)CCn1c(Cc2ccccc2)nc2c1c(=O)n(C)c(=O)n2C
inactive: Potency [1] | outcome [2] | Potency [3] | Potency [4] | Potency [5]

COc1ccc2c(c1OC)C(=O)O[C@H]2[C@@H]1c2cc3c(cc2CCN1C)OCO3
active: Potency [3] 4.9 µM
inactive: Potency [1] | Potency [6] | Potency [7] | outcome [8] | Potency [4] | Potency [5]

CC(C)NC(C)C
inactive: outcome [2] | Potency [3] | Potency [6] | Potency [7] | Potency [4] | Potency [5]

C[C@H]1[C@@H]2Cc3ccc(O)cc3[C@@]1(C)CCN2C
inactive: outcome [2] | Potency [3] | Potency [4] | Potency [5]

C=CCC1([C@H](C)CCC)C(=O)NC(=O)NC1=O
inactive: outcome [2] | Potency [3]

CCN[C@@H](C)Cc1ccccc1
active: Potency [10] 6.28 µM
inactive: outcome [2] | Potency [3] | Potency [4] | Potency [5]

COc1cc(CC(C)N)cc(OC)c1OC (stereo not drawn)
inactive: outcome [2] | Potency [3]

CC(=O)C1CCOC1=O (stereo not drawn)
inactive: outcome [2] | Potency [3] | Potency [4] | Potency [5]

O=C(Nc1ccc(Br)cc1)c1cc(Br)cc(Br)c1O
active: Potency [3] 3.47 µM
inactive: Potency [1] | Potency [6] | Potency [7] | Potency [4] | Potency [5]

CCC1(CC)C(=O)C=CNC1=O
inactive: outcome [2] | Potency [10] | Potency [4] | Potency [5]

CNCC(=O)c1ccc(O)c(O)c1
inactive: outcome [2] | Potency [3] | Potency [4]

Nc1ccc([As](=O)(O)O)cc1
inactive: outcome [2] | Potency [10] | Potency [11] | Potency [3] | Potency [6] | Potency [4] | Potency [5]
-1.46%: activity change, negative = inhibition [7]

O=c1oc2ccccc2c(O)c1Cc1c(O)c2ccccc2oc1=O
active: Potency [4] 21.1 µM
inactive: outcome [2] | Potency [6] | Potency [7]

CC(C)(C)c1ccc(O)cc1
-17.1%: activity change, negative = inhibition [7]
inactive: outcome [2]

Clc1ccccc1N1CCNCC1
inactive: outcome [2] | Potency [11] | Potency [3] | Potency [4] | Potency [5]

C[C@](O)(CS(=O)(=O)c1ccc(F)cc1)C(=O)Nc1ccc(C#N)c(C(F)(F)F)c1
inactive: Potency [1] | Potency [6]

CN1CC[C@]23c4c5ccc(O)c4O[C@H]2[C@@H](O)CC[C@H]3[C@H]1C5
inactive: outcome [2] | Potency [3] | Potency [4] | Potency [5]

C#CC(O)(C=CCl)CC (stereo not drawn)
-20.1%: activity change, negative = inhibition [7]
inactive: outcome [2] | Potency [3] | Potency [6] | Potency [4] | Potency [5]
